High-throughput results from PubChem BioAssay.
SMN2 splice enh – SMN2 splice variant enhancement; HEK293 SMN2-luciferase splicing reporter, luminescence, 30-36 h; Potency, µM (top dose mostly 46.1 µM), usual class: activators; actives 2.8% (n = 210,000); note: nearly all actives have a fitted effect of over 55% in size
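HEK293 cells carry an SMN2 […]–luciferase reporter in which exon 7 inclusion puts luciferase in frame. Cells were plated 10-12 h before compound addition, then incubated 30-36 h at 37C. ONE-Glo luminescence was read; sodium butyrate at 4.5 mM final served as control.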
ELG1 genotox – induces genotoxicity in HEK293T cells with luciferase-tagged ELG1. HEK293T ELG1-luciferase reporter, luminescence, 16 h. Potency, µM (titrated, usually from 46 µM), usual class: activators. actives 1.3% (n = 330,000); note: nearly all actives have a fitted effect of over 60% in size
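ELG1-luciferase HEK293T cells, 2,000/well; compound pinned in; 16 hr, 37 °C, 5% CO2; ONE-Glo, 30 min RT; luminescence on CCD imager.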
Rab9 prom act – activates the Rab9 promoter. Potency, µM (highest dose often 9.22 µM), usual class: activators. Huh7 Rab9 promoter-luciferase reporter, luminescence, 24 h. actives 2.8% (n = 320,000); note: nearly all actives have a fitted effect of over 60% in size
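Luciferase signal after 10 min detection reagent at ambient indicates Rab9 promoter upregulation; stably transfected Huh7 cells were treated 24 h with compound in DMSO at 37 °C, 5% CO2.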
FLuc modulator – firefly luciferase modulation, counter-screen for miR-21 project; purified FLuc, Km substrates, luminescence inhibition; actives 6.9% (n = 360,000); Potency, µM (top dose mostly 57.5 µM), usual class: inhibitors; AID 588342; P08659; note: nearly all actives have a fitted effect of over 55% in size
Target sequence (P08659 whole entry, looked up): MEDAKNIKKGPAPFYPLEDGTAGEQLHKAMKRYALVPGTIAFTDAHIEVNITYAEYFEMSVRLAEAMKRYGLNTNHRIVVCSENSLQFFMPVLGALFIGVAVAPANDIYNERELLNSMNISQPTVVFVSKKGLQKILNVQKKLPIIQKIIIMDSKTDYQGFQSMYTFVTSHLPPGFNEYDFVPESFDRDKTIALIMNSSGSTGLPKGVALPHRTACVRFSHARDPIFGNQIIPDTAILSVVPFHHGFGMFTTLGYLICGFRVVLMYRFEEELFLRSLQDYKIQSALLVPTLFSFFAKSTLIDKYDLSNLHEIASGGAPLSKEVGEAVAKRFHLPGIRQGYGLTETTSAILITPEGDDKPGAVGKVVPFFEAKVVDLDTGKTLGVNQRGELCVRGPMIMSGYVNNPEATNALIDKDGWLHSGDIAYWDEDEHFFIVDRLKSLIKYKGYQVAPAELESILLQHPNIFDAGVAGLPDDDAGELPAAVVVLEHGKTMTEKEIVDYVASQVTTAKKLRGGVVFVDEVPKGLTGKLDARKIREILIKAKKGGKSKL
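Biochemical qHTS of compounds, final roughly 60 µM downward over six points, against 10 nM purified firefly luciferase using Km concentrations of substrates (10 uM D-luciferin, 10 uM ATP) in Tris acetate pH 7.5 buffer; luminescence output.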
NPC1 promoter act – activates the NPC1 promoter. Huh7 NPC1 promoter luciferase reporter, 24 h. Potency, µM (series often up to 9.22 µM), hits mostly activators. actives 2.4% (n = 320,000); note: nearly all actives have a fitted effect of over 60% in size
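Huh7 cells stably carrying NPC1 promoter–luciferase, plated in Opti-MEM with 10% FBS for 2 h, were exposed to compound in DMSO for 24 h at 37 °C; luciferase reagent was added for 10 min and luminescence read.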
Hits are given with their value; 0 = inactive; ? = inconclusive; - = not tested or not shown; ! = not confirmed by another sample; [ ] = another dose, or the depositor's remark. Rows were chosen to be rich in hits. Some 7.5% of all compounds tested hit in one or more screens of this group. Calls come from the whole dose curve; as a rule, active = well fitted curve in the direction sought with a large enough effect; inconclusive = small, poorly fitted or top-dose-only effect, or another doubt; inactive = no such curve, though single readings can be large; an effect the other way counts as inactive or inconclusive.

SMILES | SMN2 splice enh | ELG1 genotox | Rab9 prom act | FLuc modulator | NPC1 promoter act
Cc1[nH]c(C)c(S(=O)(=O)N2CCN(c3ccccc3F)CC2)c1C(=O)N1CCCC1 | - | 0 | 0 | 0 | 0
NC(=S)N/N=C/c1ccccc1OC(=O)/C=C/c1ccccc1 | - | 0 | 0 | 27µM | 0
COc1ccccc1NC(=O)CCS(=O)(=O)c1ccc2nc(C)sc2c1 | - | - | - | 0 | -
Cc1nc2c(-c3ccc(Cl)cc3)cnn2c(N)c1-c1ccc(F)cc1 | - | 6.5µM | ? | 1.7µM | 0
CCCOc1ncnc2c1[nH]c1ccc(OC)cc12 | - | ? | 0.56µM | 2.4µM | 1.1µM
COC(=O)N1N=C(c2ccc(Br)cc2)CC1(O)C(F)(F)F (stereo unspecified) | 16µM | ? | ? | 11µM | 3.5µM
COc1ccc(S(=O)(=O)N2CCCc3ccccc32)cc1OC | - | ? | 0 | 19µM | 0
CCCOc1ccc(-c2nnn(CC(=O)N3CCC(C)CC3)n2)cc1 | 0 | 0 | 0 | 17µM | 0
CCN(CC)CCN1C(=O)C(=O)/C(=C(/O)c2ccc(OC)cc2)C1c1ccco1 (stereo unspecified) | - | 0 | 0 | ? | 0
COc1ccc(-c2c(-c3ccc4c(c3)OCO4)noc2C)cn1 | - | 0 | 0 | 21µM | 0
COc1ccc(C(=O)Nc2ccc(NC(=O)c3cc(OC)c(OC)c(OC)c3)cn2)cc1 | - | 0 | 0 | 0 | 0
COC(=O)c1ccc(Cn2cc(C(F)(F)F)cc([N+](=O)[O-])c2=O)cc1 | 0 | 0 | 0 | 0 | 0
COC(=O)Cc1ccc(NC(=S)NCc2ccccc2Cl)cc1 | - | 0 | 0 | ? | 0
Cn1ncc(Cl)c1C(=O)Nc1nc2ccc(Cl)cc2s1 | 3.5µM | ? | ? | 2.1µM | 3.2µM
Cc1cccc(Cn2c(=O)n(CCCCC(=O)NCc3ccc4c(c3)OCO4)c(=O)c3ccccc32)c1 | 0 | - | - | 0 | -
Clc1cc(Cl)c2nc(N3CCCCC3)sc2c1 | ? | ? | 4µM | 8.5µM | 2.8µM
O=C(c1ccccc1)N1N=C(c2ccccc2)CC1(O)C(F)(F)F (stereo unspecified) | - | 0 | 0 | 0 | 0
O=C(OCC(=O)c1ccc(Cl)s1)c1ccc(CO)cc1 | - | 0 | 0 | 21µM | 0
CCOC(=O)C1CCN(C(=O)Cn2ncc3c4ccccc4n(C)c3c2=O)CC1 | 0 | - | - | 0 | -
O=C(Nc1ccnn1C1CCN(Cc2cc(Cl)ccc2O)CC1)c1cccnc1 | - | 0 | 0 | 0 | 0
O=C(CC(c1cccs1)N1Cc2ccccc2C1=O)Nc1ccc(Cl)cc1 (stereo unspecified) | - | - | - | 0 | -
CN(C(=O)COC(=O)c1cc2ccccc2oc1=O)C1CCCCC1 | - | 0 | - | - | -
COCc1cc(C)nc2sc(C(=O)Nc3ccccc3F)c(N)c12 | - | 0 | 0 | 19µM | 0
Cn1nc(NC(=O)CC23CC4CC(CC(C4)C2)C3)c2c(F)cccc21 | - | 0 | 0 | 0 | 0
O=C(N/N=C/c1ccccc1OCc1ccccc1)c1cccs1 | 0 | 0 | 0 | 4.26µM | 0
SMILES | SMN2 splice enh | ELG1 genotox | Rab9 prom act | FLuc modulator | NPC1 promoter act
Cc1c(NC(=O)c2c(N)sc3c2CCCC3)c(=O)n(-c2ccccc2)n1C | 0 | 0 | 0 | 0 | 0
CC1C/C(=N\NC(=O)c2ccc(NS(=O)(=O)c3ccc(Br)cc3)cc2)CC(C)(C)C1 (stereo unspecified) | 0 | 0 | 0 | ? | 0
Cc1ccccc1NC(=O)Cn1nnc(-c2ccc(N3CCOCC3)cc2)n1 | 0 | 0 | 0 | ? | 0
C/C(=N\Nc1nc2ccccc2s1)c1ccc2c(c1)OCO2 | 17.8µM | ? | ? | 9.53µM | 0
O=C(/C=C/c1ccc(Cl)cc1Cl)Nc1ccc(CN2CCOCC2)cc1 | 0 | 0 | 0 | 7.57µM | 0
O=C(NCCCCNC(=O)c1ccccc1Cl)c1ccccc1Cl | - | 0 | 0 | 0 | 0
Cc1[nH]c2ccccc2c1C(=O)C(=O)NC1CC(=O)N(c2ccc(F)cc2)C1 (stereo unspecified) | - | 0 | 0 | 0 | 0
Cc1ccccc1NC(=O)c1cnn(-c2ccccc2)c1C | - | 0 | ? | 13µM | ?
O=C(CN1C(=O)NC2(CCSC2)C1=O)NCc1ccccc1 (stereo unspecified) | 0 | 0 | 0 | 0 | 0
N#Cc1c(NC(=O)c2ccccc2)sc2c1CCC2 | 2.2µM | 2.9µM | 0.63µM | 2.7µM | ?
O=C(Oc1ccccc1F)c1nc(SCc2ccccc2F)ncc1Cl | 0 | - | - | 0 | -
CC1CCc2nc3sc4c(c3c(N)c2C1)CCCC4 (stereo unspecified) | ? | 0 | 0 | 3.79µM | ?
CCOC(=O)N1CCc2c(sc(NCc3ccc(N(CC)CC)cc3)c2C(=O)Nc2cc(OC)ccc2OC)C1 | - | - | - | 0 | -
S=C(NC1CC2CCC1C2)N1CCN(c2cccc(Cl)c2)CC1 (stereo unspecified) | 0 | 0 | 0 | 0 | 0
CCc1ccccc1NC(=O)c1cnn(-c2ccccc2)c1C | - | 0 | 0 | ? | 0
Cc1ccc(Cn2cc(S(=O)(=O)c3cccc(C)c3)c(=O)c3cc(F)c(N4CCOCC4)cc32)cc1 | - | - | - | 0 | -
Cc1nnc(-c2cnn(C)c2N)n1Cc1cccc(Cl)c1 | - | 0 | 0 | 0 | 0
CCOc1cc(C(=O)Nc2cccnc2)cc(OCC)c1OCC | - | 0 | 0 | 0 | 0
O=C(Nc1nnc(S(=O)(=O)N2CCOCC2)s1)c1cccc(F)c1 | - | 0 | ? | 15µM! | ?
Cc1cccc(-n2ncc3c(N(C)Cc4ccccc4)ncnc32)c1 | - | ? | 3.5µM | 2.4µM | 4µM
COc1cc(C(=O)Nc2ccc(-n3cnnn3)c(C)c2)cc(OC)c1OC | 0 | 0 | 0 | ? | 0
Cc1ccc(-c2nc3cc(N)ccc3o2)c(C)c1 | ? | 2.6µM | 0.56µM | 0.67µM | ?
Cc1ccc(-c2csc(N)n2)s1 | 0 | ? | 0 | 15µM | ?
CCn1cc(C(=O)OCc2ccccc2)c(=O)c2ccc(C)nc21 | 0 | 0 | 0 | 0 | 0
NS(=O)(=O)c1ccc2nc(NC(=O)c3ccc4c(c3)OCCO4)sc2c1 | - | 0 | 0 | 0 | 0
SMILES | SMN2 splice enh | ELG1 genotox | Rab9 prom act | FLuc modulator | NPC1 promoter act
CCOc1ccc(N(C(=O)c2snc(C(N)=O)c2N)C(C(=O)NCC2CCCO2)c2ccc(C)o2)cc1 (stereo unspecified) | - | 0 | 0 | 13.5µM | 0
CCN(CC)c1ncnc2c1[nH]c1ccccc12 | 0 | 0 | 0 | 0 | 0
CCc1c(C2(O)CCCCC2)[nH]c2ncccc12 | - | 0 | 0 | 0 | 0
CCOC(=O)N1CCN(C(=O)CNC(=O)c2nn(-c3ccc(OC)cc3OC)c(=O)c3ccccc23)CC1 | - | ? | 0 | 3.8µM | 0
Cn1c(SCc2ccc(C(=O)Nc3nccs3)cc2)nnc1-c1ccccc1 | 0 | 0 | 0 | 15.1µM | 0
Cc1ccc(S(=O)(=O)c2nc(S(C)(=O)=O)sc2N2CCC(C)CC2)cc1 | - | 0 | 0 | 0 | 0
O=C(O)c1cc(N/N=C/c2cccs2)ccc1Cl | 11µM | ? | ? | 9.5µM | ?
COc1cc(SC)ccc1C(=O)Nc1ncc(C)s1 | 1.26µM | ? | 0.447µM | 0.135µM | ?
O=C1c2ccccc2-c2nc3ccccc3n21 | - | 0 | ? | 15µM | 0
COc1cc2nc(Nc3ccc(C)c(Cl)c3)nc(N)c2cc1OC | - | 0 | 0 | 21µM | 0
CC(=O)N1N=C(c2ccc(C)o2)CC1c1cccc(F)c1 (stereo unspecified) | 0 | 0 | 0 | 0 | 0
C/C(=N\Nc1ncc(Cl)cc1Cl)c1ccccn1 | 0 | ? | 0 | 0.17µM | 0
CS(=O)(=O)c1ccc2nc(NC(=O)c3cc4ccccc4o3)sc2c1 | 0 | 0 | ? | 2.69µM | ?
